# Experimental data reported in PubChem BioAssay (EPA / NIEHS).
# Calls of active or inactive are those of the source. Rule for the calls: active = hit-call score of the fitted dose curve at least 0.9, where 1 is the maximum; inactive = score below 0.9.
# Assay: ATG_MRE_CIS: Attagene CIS-FACTORIAL HepG2 Assay for human Metal Responsive Element (MRE) (AID 2282954)
# Settings: HepG2 MRE cis-reporter transcription, Attagene multiplex; actives raise or lower the signal
# Procedure, shortened: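 Fluorescent reporter fragments separated by capillary electrophoresis give mRNA induction for the MRE unit after 24 h treatment of transfected HepG2 cells. Endogenous transcription-factor activity is read; DMSO serves as negative control and baseline.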
row,Compound,outcome
1,CC1(C)S[C@@H]2[C@H](NC(=O)COc3ccccc3)C(=O)N2[C@H]1C(=O)O,inactive
2,COc1c2ccoc2cc2oc(=O)ccc12,inactive
3,O=c1[nH]nc(-c2ccc([N+](=O)[O-])o2)o1,inactive
4,C=C[Si](OC(C)=O)(OC(C)=O)OC(C)=O,inactive
5,COc1cc(NC(=O)CC(C)=O)c(OC)cc1Cl,inactive
6,O=C(O)CCCC[C@@H]1SC[C@@H]2NC(=O)N[C@@H]21,inactive
7,CCCNC(=O)NS(=O)(=O)c1ccc(Cl)cc1,inactive
8,C=C(C)C(=O)OCCOc1ccccc1,inactive
9,CC(C)(C)C(=O)CCc1ccc(Cl)cc1,inactive
10,[Cl][Nd]([Cl])[Cl],inactive
11,COc1ccc(C(Cl)=C(c2ccc(OC)cc2)c2ccc(OC)cc2)cc1,inactive
12,CCCOC(=O)CCCCC(=O)OCCC,inactive
13,c1ccc(-c2ccccn2)nc1,inactive
14,CNC(=S)N(C)C,inactive
15,C[C@]12C=CC(=O)C=C1CC[C@@H]1[C@@H]2[C@@H](O)C[C@@]2(C)[C@H]1CC[C@]2(O)C(=O)CO,inactive
16,Cc1ccc(C(C)(C)C)cc1,inactive

# Assay: ATG_PBREM_CIS: Attagene CIS-FACTORIAL HepG2 Assay for human Phenobarbital-responsive Enhancer Module (PBREM) (AID 2282955)
# Settings: HepG2 PBREM cis-reporter, Attagene multiplexed transcription; actives raise or lower the signal
# Procedure, shortened: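 Endogenous transcription factors in human liver HepG2 cells drive a PBREM cis-element reporter, whose transcript level after 24 h treatment is quantified by RT-PCR with capillary electrophoresis; activity fitted in both directions against DMSO.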
Compound,outcome,AC50
C=CC(C)(C)C,inactive,–
CCCCCCCCCCCCCOP(=O)(O)O,inactive,–
NC(=O)OCC(COC(N)=O)c1ccccc1,inactive,–
CCCCC(CC)COCC1CO1 (centres undefined),inactive,–
CC(=O)OCC(=O)[C@@]12N=C(C)O[C@@H]1C[C@H]1[C@@H]3CCC4=CC(=O)C=C[C@]4(C)[C@H]3[C@@H](O)C[C@@]12C,inactive,–
CC=CC(=O)N(CC)c1ccccc1C,inactive,–
CN1C(=O)N(C)C(O)C1O (centres undefined),inactive,–
COc1ccc2nc(N)sc2c1,inactive,–
CCOCC(=O)O,inactive,–
Nc1ncn([C@@H]2O[C@H](CO)[C@@H](O)[C@H]2O)c(=O)n1,inactive,–
OC1CCCC1,inactive,–
O=c1c2ccccc2oc2ccccc12,inactive,–
Cc1ccc(C(C)c2ccc(C)c(C)c2)cc1C,inactive,–
CC(=O)NS(=O)(=O)c1ccc(N)cc1,inactive,–
C[C@]12CCC(=O)C=C1CC[C@@H]1[C@@H]2C(=O)C[C@@]2(C)[C@H]1CC[C@]2(O)C(=O)CO,inactive,–
CCN(CC#N)c1cccc(C)c1,inactive,–
CC1(C)S[C@@H]2[C@H](NC(=O)COc3ccccc3)C(=O)N2[C@H]1C(=O)O,inactive,–

Compound,outcome,AC50
COc1c2ccoc2cc2oc(=O)ccc12,inactive,–
O=c1[nH]nc(-c2ccc([N+](=O)[O-])o2)o1,inactive,–
C=C[Si](OC(C)=O)(OC(C)=O)OC(C)=O,inactive,–
COc1cc(NC(=O)CC(C)=O)c(OC)cc1Cl,inactive,–
O=C(O)CCCC[C@@H]1SC[C@@H]2NC(=O)N[C@@H]21,inactive,–
C=C(C)C(=O)OCCOc1ccccc1,inactive,–
CC(C)(C)C(=O)CCc1ccc(Cl)cc1,inactive,–
COC(=O)/C=C\C(=O)O,inactive,–
[Cl][Nd]([Cl])[Cl],inactive,–
NCCCN1CCN(CCCN)CC1,inactive,–
CCCCC(CC)COC(=O)c1ccccc1O (centres undefined),inactive,–
COc1ccc(C(Cl)=C(c2ccc(OC)cc2)c2ccc(OC)cc2)cc1,inactive,–
CCOC(=O)N1CCC(=C2c3ccc(Cl)cc3CCc3cccnc32)CC1,–,933 nM (active)
CNC(=S)N(C)C,inactive,–
C[C@]12C=CC(=O)C=C1CC[C@@H]1[C@@H]2[C@@H](O)C[C@@]2(C)[C@H]1CC[C@]2(O)C(=O)CO,inactive,–
Cc1ccc(C(C)(C)C)cc1,inactive,–
